The values that follow come from the supplement of paper PMC13380429.

The assay has as its system Vero E6 infected with SARS-CoV-2. The assay is described as follows: morphology score (similarity to uninfected cells); higher = more like uninfected cells. The conditions noted are these: 24 h.
Molecule `CCCCN(CCCC)CCC(O)c1cc2c(Cl)cc(Cl)cc2c2cc(C(F)(F)F)ccc12` (stereo not given) [halofantrine] (10 µM) came in with a morphology score of 0.406.
Under `COc1ccccc1OCC(O)CO` (stereo not given) [guaifenesin] (10 µM) stands -0.044; under `COc1ccc(OC)c(CN(C(C)=O)c2cc(F)ccc2Oc2ccccc2)c1` (10 µM), 0.0987; under `O=C1NN(C(=O)Nc2ccc(Br)cc2)[C@@H](c2ccccc2)[C@@H]1c1ccccc1` (10 µM), -0.176.
In the case of `CC(C)[C@@H](C(=O)Nc1nccs1)c1ccc(Cl)cc1` (10 µM), the morphology score amounted to 0.0344.
Under `NC[C@@H]1CC[C@@H](N)[C@@H](O[C@H]2[C@H](O)[C@@H](O[C@H]3O[C@H](CO)[C@@H](O)[C@H](N)[C@H]3O)[C@H](N)C[C@@H]2N)O1` [dibekacin] (10 µM) stands 0.0218; under `CC(C)(OCc1nn(Cc2ccccc2)c2ccccc12)C(=O)O` [bindarit] (10 µM), 0.132.
To `C[C@@H]1O[C@@H](O[C@H]2[C@H](Oc3cc(O)c(C(=O)CCc4ccc(O)cc4)c(O)c3)O[C@H](CO)[C@@H](O)[C@@H]2O)[C@H](O)[C@H](O)[C@H]1O` [naringin-dihydrochalcone] (10 µM) belongs 0.0437.
In turn, `CCC(=O)O[C@]1(C(=O)CCl)[C@@H](C)C[C@H]2[C@@H]3CCC4=CC(=O)C=C[C@]4(C)[C@@]3(F)[C@@H](O)C[C@@]21C` [clobetasol-propionate] (10 µM) had a morphology score of 0.00072.
Take `O=C(O)Cc1ccccc1Nc1c(Cl)cccc1Cl` [diclofenac] (10 µM): the morphology score is -0.00811.
In turn, `CCOC(=O)N[C@@H]1CC[C@@H]2[C@@H](C1)C[C@H]1C(=O)O[C@H](C)[C@H]1[C@H]2/C=C/c1ccc(-c2cccc(F)c2)cn1` [vorapaxar] (10 µM) displayed a morphology score of 0.209.
The molecule `O=[N+]([O-])c1ccc2nc(COCc3nc4ccc([N+](=O)[O-])cc4[nH]3)[nH]c2c1` (10 µM) showed a morphology score of -0.00439.
`CC1Oc2cc(cnc2N)-c2c(nn(C)c2C#N)CN(C)C(=O)c2ccc(F)cc21` (stereo not given) (10 µM) yielded a morphology score of 0.32.
To `CCC(=O)O[C@H](CC(=O)O)C[N+](C)(C)C` [levocarnitine-propionate] (10 µM) belongs -0.0873.
Under `CC(C)(C)CCN1C[C@@H]2[C@@H](CNC(=O)c3cc(Cl)cc(Cl)c3)[C@@H]2C1` (10 µM) stands 0.324.
To `Nc1ccc(F)cc1NC(=O)c1ccc(CNC(=O)/C=C/c2cccnc2)cc1` [chidamide] (0.833333 µM) belongs -0.0654.
`Oc1ccc(CC2NCCc3cc(O)c(O)cc32)cc1` (stereo not given) [higenamine] (0.833333 µM) returned a morphology score of 0.0764.
Under `Cc1nc(C#Cc2ccnc(Cl)c2)c(C)n1-c1ccc(F)cc1` [basimglurant] (10 µM) stands 0.114.
With `O=C(NCc1ccncc1)C12CC3CC(C1)CC(c1ccc(Cl)cc1)(C3)C2` (10 µM), the morphology score stood at 0.00848.
To `CCOC(=O)Nc1ccc(NCc2c(C)cc(C)cc2C)cc1N` (10 µM) belongs -0.0161; to `CC(=O)N(C)c1cccc(-c2ccnc3c(C(=O)c4cccs4)cnn23)c1` [indiplon] (10 µM), -0.213.
To `Cc1cc(-c2nc(C(=O)Nc3cn(C4CCOCC4)nc3C(N)=O)co2)ccn1` (10 µM) belongs -0.166; to `OC(c1cc(C(F)(F)F)nc2c(C(F)(F)F)cccc12)C1CCCCN1` (stereo not given) [mefloquine] (0.833333 µM), -0.113; to `CC(C)(Oc1ccc(C(=O)c2ccc(Cl)cc2)cc1)C(=O)O` [fenofibric-acid] (10 µM), 0.137.
With `COc1cc(N)c(Cl)cc1C(=O)NC1CN2CCC1CC2` (stereo not given) [zacopride] (10 µM), the morphology score was determined as 0.169.
In turn, `CCCCC1(COC(=O)CCC(=O)O)C(=O)N(c2ccccc2)N(c2ccccc2)C1=O` [suxibuzone] (10 µM) had a morphology score of 0.183.
To `O=C(NNC(=O)c1ccc(CNS(=O)(=O)c2ccc(F)c(Cl)c2)cc1)c1ccccc1` (10 µM) belongs -0.0845; to `COc1cc(N)c(Cl)cc1C(=O)N[C@@H]1CCN(CCCOc2ccc(F)cc2)C[C@@H]1OC` (racemic) [cisapride] (10 µM), -0.0266.
In turn, `C[C@H](NC[C@H](O)CP(=O)(O)Cc1ccccc1)c1ccc(Cl)c(Cl)c1` (10 µM) had a morphology score of 0.127.
In turn, `N#CCC(=O)NN` [cyacetacide] (10 µM) came in with a morphology score of 0.167.
`CCn1nc(C)c2c1C(c1ccccc1)=NCC(=O)N2` [ripazepam] (10 µM) yielded a morphology score of 0.0297.
Under `c1ccc(CCCCN2CCC(c3ccccc3)CC2)cc1` (10 µM) stands 0.286; under `CO/N=C(\C(=O)N[C@@H]1C(=O)N2C(C(=O)[O-])=C(C[n+]3ccn4ncccc43)CS[C@H]12)c1nsc(N)n1` [cefozopran] (10 µM), 0.0209; under `Cc1onc(-c2ccccc2Cl)c1C(=O)N[C@@H]1C(=O)N2[C@@H]1SC(C)(C)[C@@H]2C(=O)O` [cloxacillin] (10 µM), 0.00481.
To `COc1cc(OCc2cccc(-c3ccccc3)c2C)cc(OC)c1CN1CCCC[C@H]1C(=O)O` [PD1-PDL-inhibitor-1] (10 µM) belongs 0.00556; to `CCN(CC)CCNC(=O)c1ccc(N)cc1` [procainamide] (10 µM), 0.00737; to `CCOc1cc2ncc(C#N)c(Nc3ccc(OCc4ccccn4)c(Cl)c3)c2cc1NC(=O)/C=C/CN(C)C` [neratinib] (10 µM), -0.265.
Under `N#Cc1ccc(NCCNCC(=O)N2CCC[C@H]2C#N)nc1` (10 µM) stands -0.0945; under `CC(C)(C)c1cc(C(C)(C)C)c(NC(=O)c2c[nH]c3ccccc3c2=O)cc1O` [ivacaftor] (10 µM), 0.363.
In turn, `CC[C@H]1[C@@H](O)[C@@H]2[C@H](CC[C@]3(C)[C@@H]([C@H](C)CCOS(=O)(=O)O)CC[C@@H]23)[C@@]2(C)CC[C@@H](O)C[C@@H]12` (10 µM) registered a morphology score of -0.0685.
